Shown are actives, neighbours in structure and some others; about 1.5% of the full set was active somewhere.
cytoskel mod: modifiers of F-actin cytoskeleton organization, primary screen, imaging, HUVEC, phalloidin staining, high-content imaging; AID 836, 2007; inhibition, % at 2 µM; HUVEC TNFa F-actin phalloidin imaging; actives 0.18% (n = 91,000);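 active means inhibition above the batch mean plus 3 SD and confirmed as a hit by visual image inspection, cut at about 30% in these data, passing the limit was not always enough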
Measles CPE: compounds protecting cells from measles virus cytopathic effect, primary screen, measles RdRp inhibitor project, single point, MLSMR library, absorbance; Measles virus-infected cells, CPE protection; protection (pct of control), % at 4 µM; actives 1.5% (n = 140,000); AID 841, 2007; in the data active means protection mostly above about 24%, no sharp cut-off; inactive means mostly below about 26%
Active calls of the source: *; nt = no result shown.

SMILES	cytoskel mod	Measles CPE
O=C(Cc1ccc(F)cc1)Nc1ccc(F)c([N+](=O)[O-])c1	-14.6	72.4*
CN1C(=O)CC(C(=O)O)SC1=Nc1cc(Cl)cc(Cl)c1 (stereo unspecified)	nt	3.4
Cc1ccc2cc(C#N)c(SCc3nnc(-c4ccccc4[N+](=O)[O-])o3)nc2c1	nt	6.5
CCN(CC(=O)Nc1cccc(Br)c1)Cc1nc2ccccc2c(=O)[nH]1	2.2	13.0
Cc1cc(N2CCC(C)CC2)nc(-n2nc(C)cc2C)n1	40.0*	17.4
O=C1NC(c2ccccc2)=NC1(NS(=O)(=O)c1ccccc1)C(F)(F)F (stereo unspecified)	13.2	41.0*
CN(C(=O)CSc1nc(N)c2c3c(sc2n1)CSC(C)(C)C3)c1ccccc1	nt	10.3
Cc1cc(C(=O)N/N=C/c2cccn2C)no1	nt	43.3*
O=C1NC(c2ccccc2)=NC1(NS(=O)(=O)c1ccc(Cl)cc1)C(F)(F)F (stereo unspecified)	nt	11.4
COc1ccc(NC(=O)CCn2nnc(-c3ccc(C)cc3)n2)cc1OC	8.7	55.2*
CC(C)(C)NC(=O)CN(C(=O)CSc1nnc(COc2ccccc2)o1)c1cccc(F)c1	-12.9	30.6*
CC1=C(C)CC(C(=O)NCCc2ccccc2)C(C(=O)O)C1 (stereo unspecified)	3.1	8.3
CCC(C)NC(=O)CCSc1ccc(C)cc1 (stereo unspecified)	nt	17.2
CCc1c(C)sc(NC(=O)c2ccco2)c1C(=O)N1CCOCC1	-3.7	1.6
Cc1ccc(-n2c(C)cc(-c3csc(N)n3)c2C)cc1	nt	51.7*
O=C(NNC(=O)C1CCCO1)c1ccc(F)cc1 (stereo unspecified)	nt	9.2
Cc1ccc(NC(=O)CCCN2C(=O)c3cccc4cccc(c34)C2=O)cc1	nt	13.2
COc1ccc(Cl)cc1NC(=O)C(C)OC(=O)c1ccc(NS(=O)(=O)c2ccc3[nH]c(=O)[nH]c3c2)cc1 (stereo unspecified)	nt	48.1*
CCCOc1ccc(NC(=O)C(=O)NCCCn2ccnc2)cc1	nt	5.7
COc1ccc(S(=O)(=O)N2CCCCC2)cc1NC(=O)CSc1ncnc2ccccc12	nt	4.8
CC(=O)Oc1ccc2ccccc2c1C(NC(=O)Cc1ccccc1)c1ccc(Cl)cc1 (stereo unspecified)	-12.8	3.7
CC(=O)N(C1=C(O)c2ccccc2C(=O)C1=O)C1CCCCC1	nt	24.0
O=C(CNC(=O)c1ccccc1)OC(C(=O)c1ccccc1)c1ccccc1 (stereo unspecified)	nt	10.9
C=CCSc1ncccc1C(=O)NCc1ccccc1	5.1	79.8*
Cc1cc(C(=O)Nc2ccc(S(=O)(=O)N3CCCC3)cc2)cs1	-15.1	52.9*
SMILES	cytoskel mod	Measles CPE
CCOc1ccc(C(=O)NCC2OCCc3ccccc32)cc1 (stereo unspecified)	8.2	7.3
O=S(=O)(Nc1ccc(Cc2ccncc2)cc1)c1ccc(Br)s1	-4.0	1.4
O=C(CCn1c(=O)oc2ccccc21)Nc1nc2ccccc2s1	-15.0	40.2*
Cc1ccc2occ(/C=N/O)c(=O)c2c1	-0.3	3.6
O=C1CN(c2ccc(Cl)cc2)C2(CCCCC2)S1	nt	2.7
COc1ccc(O[C@H]2C=C[C@@H](c3ccccc3)O[C@@H]2CO/N=C(\C)CCN2CCCCc3nc(C)c(C)cc32)cc1	nt	23.3*
O=C(COc1ccccc1)NNC(=O)c1cccs1	nt	2.3
CC(=O)Nc1cccc(-c2csc(Nc3ccc(C)cn3)n2)c1	nt	53.2*
Cc1ccc(SCCC(=O)Nc2ccc(Br)c(C)c2)cc1	nt	4.5
CC(C)(C)OC(=O)N1CCCC1C(=O)O (stereo unspecified)	-19.1	6.7
COCCNC(=O)CSC1=N/C(=C/c2ccc(Cl)c(Cl)c2)C(=O)N1c1ccccc1F	nt	25.1
CSc1nnc(CSc2cc(C)nc(N(C)C)n2)o1	nt	3.5
Clc1ccc(NC2(c3nnnn3C3CCCCC3)CCCCC2)cc1	25.9	50.1*
CCc1nnc(N2C(=O)c3ccc(Oc4ccc([N+](=O)[O-])cc4)cc3C2=O)s1	nt	13.3
CC1CCc2nc(NC(=O)Nc3ccc4c(c3)OCO4)sc2C1 (stereo unspecified)	nt	11.4
COc1ccc(C)cc1NC(=O)c1ccccc1NS(=O)(=O)c1cccc2cccnc12	nt	8.6
COc1ccc(OC)c2c(C)cc(C)nc12	nt	11.5
COCCN(C(=O)Nc1ccccc1)c1ccccc1C	-1.2	57.5*
O=C(NC(c1ccccc1)C(Cl)(Cl)Cl)c1ccccc1 (stereo unspecified)	nt	17.7
COC(=O)c1sc(NC(=O)CSc2nncs2)c(C(=O)OC)c1C	-3.6	31.1*
CC1=C(C(=O)OCC(C)C)C(c2ccsc2)C2=C(CCCC2=O)N1 (stereo unspecified)	nt	1.1
COc1cccc(CC(=O)Nc2nc(-c3cccnc3)cs2)c1	nt	16.5
COc1ccc(-c2c(C)n([O-])c(C)c(-c3ccccc3)[n+]2=O)cc1OC	-19.7	88.9*
CC1=C(C#N)C(NC(=O)c2ccc(Cl)cc2)(C(F)(F)F)C(=O)N1 (stereo unspecified)	nt	7.6
CCCCN(CCCC)C(=S)NC(=O)c1ccccc1Cl	nt	1.0
SMILES	cytoskel mod	Measles CPE
CNC(=O)COC(=O)c1cc(NC(=O)c2ccco2)c(OC)c(OC)c1	-0.1	29.2
CCOC(=O)CSc1nnc(-c2ccco2)n1-c1ccc(C)cc1	37.3	38.2*
COC(=O)C1=C(C)N(CCc2cc(OC)c(OC)c(OC)c2)C(=O)N[C@H]1c1ccc(Br)cc1	nt	3.3
O=C(Cn1cccc1)N1CCc2ccccc21	27.9	100.4*
COc1ccc(S(=O)(=O)N2CCC(C(=O)NCC(c3cccs3)N(C)C)CC2)cc1 (stereo unspecified)	37.9	51.7*
Cc1ccc(C2CC(c3cccs3)=NN2C(=O)c2ccc(Br)o2)cc1 (stereo unspecified)	4.3	20.5
CCC(C(=O)NC(C)(C)C)N(C(=O)Cn1nnc(-c2cccs2)n1)c1cnc2ccccc2c1 (stereo unspecified)	-20.2	80.2*
Cc1nn(-c2ccccc2)c(N2CCCCC2)c1/C=N/O	-25.2	54.2*
COc1ccc2occ(NC(C)=O)c2c1	-6.5	42.2*
Cc1ccc(C(=O)N2NC(c3ccccc3F)C3C(=O)N(c4cccc(C)c4)C(=O)C32)cc1 (stereo unspecified)	nt	18.5
Clc1ccc(-c2nnc3n2CCCCC3)cc1	-21.0	79.0*
CCCCN(CC)CCNC(=O)CN1C(=O)COc2ccc(S(=O)(=O)N3CCCC3)cc21	nt	7.4
CCC(C)c1ccccc1OCCn1ccnc1 (stereo unspecified)	nt	2.4
CC1CCc2sc(C(=O)N=Nc3c(O)[nH]c4ccccc34)cc2C1 (stereo unspecified)	nt	15.5
CCOC(=O)CSc1nnc(-c2ccco2)n1-c1ccccc1	-2.8	23.3
Cc1nc(-c2cccc(NC(=O)c3cccs3)c2)cs1	1.8	3.2
COc1cccc(S(=O)(=O)N2CCN(c3ccccc3F)CC2)c1	6.9	33.9*
CCOC(=O)C1CCCN(C(=O)CN2C(=O)C(CC)Oc3ccc(C)cc32)C1 (stereo unspecified)	nt	7.8
CC(=O)Nc1ccc(S(=O)(=O)Nc2cccc(N(C)S(C)(=O)=O)c2)cc1	-1.7	5.2
COc1ccc(-n2nc(C(=O)NCC(=O)Nc3ccccn3)c3ccccc3c2=O)cc1Cl	-36.3	0.8
COc1ccc(S(=O)(=O)N2CCCN(CC(=O)C(C)(C)C)CC2)cc1	-7.1	48.2*
Cc1cccc(C)c1OCC(O)CNS(=O)(=O)c1ccccc1C(=O)N1CCOCC1 (stereo unspecified)	2.4	19.9
Cc1ccc(S(=O)(=O)NCCOc2nc(N3CCOCC3)nc(N3CCOCC3)n2)cc1	5.6	62.7*
Cc1ccc(S(=O)(=O)NCCCCCC(=O)Nc2cccc(C)c2)cc1	nt	4.4
CCn1c(SCC(=O)Nc2nc(C)c(C(=O)OC)s2)nnc1C(C)C	8.7	3.6
CCC(C)NS(=O)(=O)c1ccc(S(=O)(=O)N2CC=C(c3ccc(F)cc3)CC2)cc1 (stereo unspecified)	nt	14.1
c1ccc(Cc2ccc(OCCn3cncn3)cc2)cc1	13.4	14.9
S=C(Nc1ccc2nsnc2c1)NC1CCCCC1	nt	30.2*
Cc1noc(C)c1C(=O)NCc1cccs1	10.5	44.5*
